Data on 103 molecules can be found in PubChem BioAssay AID686979 (National Center for Advancing Translational Sciences (NCATS), 2013).

“And” between values parts separate entries of the source, which are not always exact repeats. Identical values can stand only once. The campaign covered roughly 420,000 compounds. About 50,000 (12%) were called active. Where a call stands in place of a potency, no number is given. Another 26% or so got no clear call; they are omitted. Calls follow the shape of the dose curve; as a rule, active = well fitted inhibition curve with a large enough effect; inconclusive = small, poorly fitted or top-dose-only effect; inactive = flat fitted curve, though single readings scatter. Many of the other results were omitted from the sample, so actives are more common in it than they were.
Potency is read from the fitted curve at half-maximal effect.

This test in a line: qHTS for Inhibitors of human tyrosyl-DNA phosphodiesterase 1 (TDP1): qHTS in cells in presence of CPT. Also: nearly all actives have a fitted effect of over 55% in size. The note with it: chicken DT40 Tdp1-/-;hTDP1 cells + 20 nM CPT, ATP luminescence, 48 h; series mostly up to 46.2 µM. The method in brief: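 Cell growth measured by CellTiter-Glo luminescence after a minimum 48 h, 37 C compound exposure with 20 nM CPT in Tdp1-knockout DT40 cells stably expressing hTDP1, seeded 400/well; qHTS titration format.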
(In general: Quantitative high-throughput screening tests each substance at several concentrations.)
In the case of `Cc1ncsc1CCCl`, the Potency result was “inactive”. In the case of `COc1ccc(NC(=O)c2cn(CCC#N)nc2-c2ccc([N+](=O)[O-])cc2)cc1` it was “inactive”; in that of `O=C1NC(=O)N(Cc2ccco2)C(=O)/C1=C\c1ccc(-c2ccc(F)cc2)o1`, 20.6 µM (active). In the case of `O=c1[nH]c2ccccc2n1C1CCN(C(c2ccccc2)c2nnnn2Cc2ccccc2)CC1` (stereo not drawn), the Potency was 18.4 µM (active). Turning to `CC(=O)c1c(O)n(C2CCCCCC2)c(=O)[nH]c1=O`, the Potency was 18.4 µM (active). In the case of `CCC(=NCCCO)c1c(O)n(-c2ccc(OC)cc2)c(=O)[nH]c1=O` it was “inactive”.

As to `CCOP(=S)(OCC)SCOC(=O)NCC(=O)OC`, the Potency result was “inactive”. In the case of `Cc1ccc(-c2cc(C(=O)N3CCC4(CC3)OCCO4)no2)cc1` it was “inactive”; in that of `CCN(CC)CCOC(=O)c1cc2cc(COC)ccc2o1`, “inactive”.

Regarding `COc1ccc2cc1Oc1ccc(cc1)C[C@H]1c3cc(c(OC)cc3CCN1C)Oc1c(O)c(OC)cc3c1[C@H](C2)N(C)CC3`, the Potency was 8.2 µM (active).

For the molecule `Oc1cc2c(cc1CN1CCN(c3ccccc3)CC1)OCO2`, the Potency result is “inactive”. For the molecule `CCOC(=O)C1=C(C)OC(N)=C(C(=O)OC)C12C(=O)Nc1ccc(Br)cc12` (stereo not drawn), the Potency result is “inactive”. For the molecule `Cc1cc(OCc2cc(C(=O)O)oc2C)c2c3c(c(=O)oc2c1)CCCC3`, the Potency entry is “inactive”.

In the case of `Cc1cc2n(n1)C(c1cc(C(C)(C)C)c(O)cc1O)Nc1ccccc1-2` (stereo not drawn), the Potency was 14.6 µM (active). For the molecule `O=C(Cc1ccc(Cl)cc1)NCCN1CCN(C(=O)Cc2ccc(Cl)cc2)CC1`, the Potency result is “inactive”. In the case of `COc1ccccc1-n1c(O)c(C=NC2CC2)c(=O)[nH]c1=O` it was “inactive”. In the case of `CC1(C)C(c2ccccc2)=NC(c2cccnc2)=[N+]1[O-]` it was “inactive”. `COc1ccccc1N=Nc1c(O)[nH]c(=S)[nH]c1=O`: the Potency entry was “inactive”. Turning to `COc1cc2c(cc1OC)[C@@H]1C(=O)c3ccc(O)c(CC=C(C)C)c3OC1CO2` (stereo partly drawn), the Potency entry is “inactive”. Then `COC([CH2][Hg])CNC(=O)c1ccccc1OCC(=O)O` (stereo not drawn), with 1.06 µM (active); and `Cc1ccc(-n2c(O)c(C=NCC3CCCO3)c(=O)[nH]c2=O)c(C)c1` (stereo not drawn), with “inactive”. Regarding `C=C(C)C1(CCCC)C(=O)NC(=S)NC1=O`, the Potency result was “inactive”.

As for `Cc1ccc(N2C(=O)NC(=O)C(CCc3ccncc3)(Cc3cccc(Cl)c3Cl)C2=O)cc1` (stereo not drawn), the Potency result was “inactive”. Consider `Fc1ccc(C(OCCN2CCN(C/C=C\c3ccccc3)CC2)c2ccc(F)cc2)cc1`, for which the Potency was 5.31 µM (active).

For `COc1cc(-n2c(=S)[nH]c3ccc(C)cc3c2=O)c(Cl)cc1Cl`, the Potency is 8.2 µM (active). In the case of `CN1CCN(/N=C/c2c[nH]c3ccccc23)CC1`, the Potency result is “inactive”.

Consider `O=S(=O)(O)C(F)(F)C(F)(F)C(F)(F)C(F)(F)F`, for which the Potency result is “inactive”.

On to `CN1CC[C@H](c2c(O)cc(O)c3c(=O)cc(-c4ccccc4Cl)oc23)[C@H](O)C1`, for which the Potency is 0.0944 µM (active). For the molecule `COc1ccc(C)cc1N(CC(=O)N1CCC(C)CC1)S(=O)(=O)c1ccc(C)cc1`, the Potency was 18.4 µM (active). Then `C/C=C/CC1(CC)C(=O)NC(=S)NC1=O`, with “inactive”; and `CC(=NCC1CCCO1)c1c(O)n(-c2ccccc2)c(=O)[nH]c1=O` (stereo not drawn), with “inactive”; and `O=c1[nH]c(O)c(C=Nc2cc(F)cc(F)c2)c(=O)[nH]1`, with “inactive”. Then `CCOc1cccc(=NC2CCCCC2)c2c(C)[nH]c(C)c12`, with 5.8 µM (active); and `C=CCSSCC=C`, with “inactive”. For the molecule `Oc1ccc2c3c1OC1[C@H](O)CC[C@@]4(O)[C@@H](C2)N(CC2CC2)CC[C@]314` (stereo partly drawn), the Potency entry was “inactive”. In the case of `O=C(Nc1cccc(OC(=O)N2CCCCC2)c1)N1CCOCC1` it was “inactive”; in that of `C[C@@]12CCC3C(CC[C@@H]4CC(O)CC[C@@]34C)C1CCC2O` (stereo partly drawn), “inactive”; in that of `CCN1CCN(C(=O)Cc2coc3cc(C)cc(C)c23)CC1`, “inactive”.

As to `CCOCCc1c(O)[nH]c(=S)[nH]c1=O`, the Potency entry is “inactive”. In the case of `CN(C)C(=O)Oc1cc(OC(=O)N(C)C)cc(C(O)CNC(C)(C)C)c1` (stereo not drawn) it was “inactive”; in that of `Cc1ccc2c(c1)C1CN(C)CCC1N2C(=O)Cn1nnc(-c2ccccc2F)n1` (stereo not drawn), “inactive”. Then `N[C@@H](Cc1c[nH]c2ccccc12)c1nnc(SCc2c(F)cccc2Cl)o1`, with “inactive”; and `CCCCCn1c(=O)c(C(=O)NCc2ccccc2)c(O)c2ccccc21`, with 4.61 µM (active). As to `CC(C)c1ccc(OCC(=O)N2CCCN(C)CC2)cc1`, the Potency result was “inactive”. In the case of `CCCCn1c(O)c(C(CC)=NCc2ccco2)c(=O)[nH]c1=O` it was “inactive”; in that of `Cc1nc2ccccc2c(=O)n1-c1ccc(Cl)cc1Cl`, 13 µM (active). Then `COc1ccc2[nH]c3c(c2c1)CCN[C@H]3C`, with “inactive”. In the case of `NS(=O)(=O)c1ccc(CCNC(=O)c2ccc(Cl)c(S(=O)(=O)N3CCCCCC3)c2)cc1` it was 20.6 µM (active); in that of `Cc1ccc(OC(=O)N(C)C[C@@H]2OCc3cnnn3CCCC(=O)N([C@H](C)CO)C[C@@H]2C)cc1`, “inactive”; in that of `COc1ccc2c(c1O)-c1cccc3c1[C@@H](C2)N(C)CC3`, “inactive”.

`CC1CCCCN1Cc1cccnc1` (stereo not drawn): the Potency entry was “inactive”. With `CN(C)C(=O)Oc1cc(=O)n2c3c(cccc13)CCC2`, the Potency result is “inactive”.

On to `CN(C)C(=O)Oc1ccc(NC(=O)N2CCOCC2)cc1`, for which the Potency result was “inactive”. Then `CN1CCN(C(=S)SCC(=O)Nc2ccc(Cl)cc2C(=O)c2ccccc2)CC1`, with 14.6 µM (active); and `Nc1ccc(Cc2ccc(N)c(Cl)c2)cc1Cl`, with “inactive”. In the case of `CC(=O)Nc1cc(-c2cccc(CO)c2)cn2c(-c3cccc(C(F)(F)F)c3)cnc12` it was 11.6 µM (active). In the case of `CCC1(c2ccccc2)C(=O)NC(=O)N(C)C1=O` (stereo not drawn) it was “inactive”; in that of `COc1cc(C[C@H](C)N)c(OC)cc1Br`, “inactive”; in that of `O=[N+]([O-])c1cnc2ccc3ccccc3c2c1`, “inactive”. Take `O=C(O)C1CSC(c2cccnc2)N1` (stereo not drawn): the Potency entry was “inactive”. Take `CN(C)C(=O)Oc1ccc2c(c1)O/C(=C\c1ccccc1)C2=O`: the Potency entry is “inactive”. For `CC[N+](CC)(CC)CCCCCCCCCC[N+](CC)(CC)CC`, the Potency result is “inactive”. In the case of `CCC(=O)CC(c1ccc([N+](=O)[O-])cc1)c1c(O)c2ccccc2oc1=O` (stereo not drawn) it was “inactive”. Take `c1cc2c(cc1CCNC1CCCCCC1)OCO2`: the Potency entry is “inactive”.

Consider `Cc1cccc2c3c(ccc12)C1=C(C(=O)C3=O)C(C)CO1` (stereo not drawn), for which the Potency is 4.11 µM (active). Regarding `c1ccc2c(c1)[I+]c1ccccc1-2`, the Potency was 33.5 nM (active) and 15.8 nM (active) and 79.4 nM (active). Turning to `C=CCN1C(=O)C2(C(C(=O)OCC)=C(N)Oc3c2c(=O)oc2ccccc32)c2ccccc21` (stereo not drawn), the Potency result was “inactive”. Take `Cc1nc2nc(C)c(CCC(=O)N3CCC4(CC3)OCCO4)c(C)n2n1`: the Potency entry is “inactive”. In the case of `O=C1NCN(c2ccccc2)C12CCN(C(c1cccs1)c1nnnn1C1CCCCC1)CC2` (stereo not drawn) it was 16.4 µM (active). With `CCOc1ccc(-c2cc(C)[n+](CCN(CC)CC)c(-c3ccc(OCC)cc3)c2)cc1`, the Potency was 0.206 µM (active). For `CN1CCN(Cc2ccc(OC(F)(F)F)cc2)CC1`, the Potency result is “inactive”. In the case of `CCOC(=O)CC(SP1(=S)OCC2(CCCCO2)C(C2CCCCO2)O1)C(=O)OCC` (stereo not drawn) it was “inactive”; in that of `CC(=O)N1CN2CN(C(C)=O)CC(C(=O)c3ccc(Br)cc3)(C2)C1`, “inactive”; in that of `CN(C)C(=O)Oc1ccc(OCc2cccc[n+]2C)cc1`, “inactive”. For `Cn1cc(/C=C/c2nc3ccccc3c(=O)n2-c2ccccc2)c2ccccc21`, the Potency was 10.3 µM (active). In the case of `O=C1CC(=O)N(Cc2ccccc2)C(=O)N1CCCCCCN1C(=O)CC(=O)N(Cc2ccccc2)C1=O` it was “inactive”; in that of `CC1CCC(N(C)C2CCN(C)CC2)CC1` (stereo not drawn), “inactive”; in that of `Clc1cccc(Cl)c1Cl`, “inactive”. Then `CC(Cc1ccccc1)NCCC(c1ccccc1)c1ccccc1` (stereo not drawn), with 9.2 µM (active). In the case of `NC(=O)Nc1cccc(C(F)(F)F)c1`, the Potency entry was “inactive”. In the case of `CC(C)(c1ccc(OC[C@@H]2CO2)cc1)c1ccc(OC[C@H]2CO2)cc1` it was 10.6 µM (active); in that of `CC(=O)OC1C2CCC3C1(CC(O)[C@@]1(O)[C@@H](CC(O)C1(C)C)[C@]3(C)O)C[C@@]2(C)O` (stereo partly drawn), “inactive”.

`c1ccc(CC2CCCCN2)cc1` (stereo not drawn): the Potency entry is “inactive”. In the case of `CN(C(=O)CSc1nc2ccc(NC(=O)COc3ccccc3)cc2s1)c1ccccc1` it was 25.9 µM (active). In the case of `O=C1NC(=O)N(Cc2ccco2)C(=O)/C1=C\c1cccn1CCOc1ccccc1` it was “inactive”; in that of `Cc1ccc(Cl)cc1N1CCN(C(=O)C2CCC(CNS(=O)(=O)c3cccs3)CC2)CC1` (stereo not drawn), 20.6 µM (active); in that of `CC(C)c1ccc(OCC(=O)N2CCN(C)CC2)c(Br)c1`, “inactive”. Then `CNC(=O)N(C)c1nnc(C(C)(C)C)s1`, with “inactive”.

For the molecule `O=C(O)/C=C/c1ccc2c(c1)OCO2`, the Potency entry is “inactive”.

As to `CCN1C[C@]2(COC)C(O)C[C@H](OC)[C@@]34C5C[C@]6(O)C(OC)C(O)[C@](OC(C)=O)(C5C6OC(=O)c5ccccc5)C(C(OC)C23)C14` (stereo partly drawn), the Potency result is “inactive”. Then `CC(Cc1ccccc1)NC=O` (stereo not drawn), with “inactive”; and `CCc1ccccc1NC(=O)c1sc2nc3c(cc2c1N)CN(Cc1ccccc1)CC3`, with 7.31 µM (active); and `O=C1NC(=O)C(C/C=C/c2ccccc2)C(=O)N1`, with “inactive”. For the molecule `ClC(Cl)(Cl)c1ccccc1`, the Potency result was “inactive”. Take `C[N+]1(C)CCOC(O)(c2ccc(-c3ccc(C4(O)C[N+](C)(C)CCO4)cc3)cc2)C1` (stereo not drawn): the Potency result was “inactive”. Then `c1ccc2sc(SNC3CCCCC3)nc2c1`, with “inactive”.

For the molecule `NC(=O)Cn1cc(C(=O)c2ccccc2F)c2ccccc21`, the Potency result was “inactive”.

For `OC(CNC1CCCCC1)c1ccccc1` (stereo not drawn), the Potency entry is “inactive”. As for `CCOC(=O)C(O)(c1ccc(N=Cc2ccccc2O)c(C)c1)C(F)(F)F` (stereo not drawn), the Potency result is “inactive”.

Consider `COP(=O)(NS(=O)(=O)c1ccccc1)OC`, for which the Potency entry was “inactive”.

Regarding `C=CCN(CC=C)C(=O)Nc1ccc(OCC)cc1`, the Potency result was “inactive”. `COC(=O)C1=C(c2ccccc2)C[C@@H]2CC[C@H]1N2C(=O)N1CCCCC1`: the Potency is 5.8 µM (active). `CCc1nnc(NS(=O)(=O)c2ccc(N=Cc3c(O)n(-c4ccccc4)c(=O)[nH]c3=O)cc2)s1`: the Potency result was “inactive”.
